Test results as given in the supplement of paper PMC12067093, “Discovery and optimisation of a covalent ligand for TRIM25 and its application to targeted protein ubiquitination” (Chemical Science, 2025).
Targets with the largest changes are over-represented here; the source holds about 21,000 in all.

Compound: Cc1cc(ccc1-c1ccccc1)C(=O)N1CCCN(CC1)C(=O)CCl [compound 10]
Assay: probe-labelled cysteine peptide fold change vs DMSO (competition) (log2 fold change); higher = less target engagement (more negative = stronger competition)
Conditions: THP-1, incubation time: 4 h
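Further: competitive profiling in live THP-1 cells: cysteine peptides tagged with an iodoacetamide desthiobiotin (IA-DTB) probe, intensity after compound treatment relative to DMSO-treated cells.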

UniProt P48059, sequence (P48059 whole entry, looked up): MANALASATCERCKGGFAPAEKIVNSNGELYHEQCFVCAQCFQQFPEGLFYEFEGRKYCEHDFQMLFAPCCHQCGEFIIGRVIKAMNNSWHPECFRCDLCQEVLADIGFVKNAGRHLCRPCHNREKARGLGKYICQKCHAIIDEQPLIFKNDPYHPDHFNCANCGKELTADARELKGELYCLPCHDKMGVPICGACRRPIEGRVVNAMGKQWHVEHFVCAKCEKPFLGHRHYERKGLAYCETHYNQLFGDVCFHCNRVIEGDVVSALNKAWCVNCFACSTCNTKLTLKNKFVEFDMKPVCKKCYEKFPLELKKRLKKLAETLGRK
UniProt Q9NYP9, sequence (Q9NYP9 whole entry, looked up): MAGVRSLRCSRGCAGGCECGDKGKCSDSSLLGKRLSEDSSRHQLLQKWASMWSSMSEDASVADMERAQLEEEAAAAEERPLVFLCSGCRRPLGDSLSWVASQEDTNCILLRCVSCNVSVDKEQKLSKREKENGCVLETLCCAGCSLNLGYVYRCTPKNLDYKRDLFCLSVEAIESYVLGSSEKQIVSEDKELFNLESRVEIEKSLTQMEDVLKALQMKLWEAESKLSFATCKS
UniProt Q92918, sequence (Q92918 whole entry, looked up): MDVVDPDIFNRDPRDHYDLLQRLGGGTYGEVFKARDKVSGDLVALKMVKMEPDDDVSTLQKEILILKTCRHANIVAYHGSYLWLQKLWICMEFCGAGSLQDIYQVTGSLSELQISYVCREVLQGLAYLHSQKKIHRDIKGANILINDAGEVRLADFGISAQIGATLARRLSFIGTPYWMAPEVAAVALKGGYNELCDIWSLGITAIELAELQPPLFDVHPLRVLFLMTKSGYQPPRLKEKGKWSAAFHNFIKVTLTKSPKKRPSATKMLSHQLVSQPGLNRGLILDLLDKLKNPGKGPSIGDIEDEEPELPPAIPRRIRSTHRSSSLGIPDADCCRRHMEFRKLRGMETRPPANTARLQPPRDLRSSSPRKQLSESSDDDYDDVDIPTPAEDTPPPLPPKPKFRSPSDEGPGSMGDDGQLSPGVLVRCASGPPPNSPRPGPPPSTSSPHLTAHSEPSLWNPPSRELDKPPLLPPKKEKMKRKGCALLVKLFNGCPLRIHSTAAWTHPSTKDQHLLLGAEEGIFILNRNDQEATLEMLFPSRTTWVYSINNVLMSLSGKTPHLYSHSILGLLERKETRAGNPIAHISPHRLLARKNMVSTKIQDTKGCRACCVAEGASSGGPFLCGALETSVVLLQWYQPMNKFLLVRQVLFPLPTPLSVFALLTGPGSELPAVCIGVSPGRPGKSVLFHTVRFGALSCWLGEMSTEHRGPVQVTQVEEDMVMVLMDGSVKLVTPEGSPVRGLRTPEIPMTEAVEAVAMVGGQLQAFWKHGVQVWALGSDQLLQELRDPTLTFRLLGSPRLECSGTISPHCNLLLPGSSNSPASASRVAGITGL
UniProt P35579, sequence (P35579 whole entry, looked up): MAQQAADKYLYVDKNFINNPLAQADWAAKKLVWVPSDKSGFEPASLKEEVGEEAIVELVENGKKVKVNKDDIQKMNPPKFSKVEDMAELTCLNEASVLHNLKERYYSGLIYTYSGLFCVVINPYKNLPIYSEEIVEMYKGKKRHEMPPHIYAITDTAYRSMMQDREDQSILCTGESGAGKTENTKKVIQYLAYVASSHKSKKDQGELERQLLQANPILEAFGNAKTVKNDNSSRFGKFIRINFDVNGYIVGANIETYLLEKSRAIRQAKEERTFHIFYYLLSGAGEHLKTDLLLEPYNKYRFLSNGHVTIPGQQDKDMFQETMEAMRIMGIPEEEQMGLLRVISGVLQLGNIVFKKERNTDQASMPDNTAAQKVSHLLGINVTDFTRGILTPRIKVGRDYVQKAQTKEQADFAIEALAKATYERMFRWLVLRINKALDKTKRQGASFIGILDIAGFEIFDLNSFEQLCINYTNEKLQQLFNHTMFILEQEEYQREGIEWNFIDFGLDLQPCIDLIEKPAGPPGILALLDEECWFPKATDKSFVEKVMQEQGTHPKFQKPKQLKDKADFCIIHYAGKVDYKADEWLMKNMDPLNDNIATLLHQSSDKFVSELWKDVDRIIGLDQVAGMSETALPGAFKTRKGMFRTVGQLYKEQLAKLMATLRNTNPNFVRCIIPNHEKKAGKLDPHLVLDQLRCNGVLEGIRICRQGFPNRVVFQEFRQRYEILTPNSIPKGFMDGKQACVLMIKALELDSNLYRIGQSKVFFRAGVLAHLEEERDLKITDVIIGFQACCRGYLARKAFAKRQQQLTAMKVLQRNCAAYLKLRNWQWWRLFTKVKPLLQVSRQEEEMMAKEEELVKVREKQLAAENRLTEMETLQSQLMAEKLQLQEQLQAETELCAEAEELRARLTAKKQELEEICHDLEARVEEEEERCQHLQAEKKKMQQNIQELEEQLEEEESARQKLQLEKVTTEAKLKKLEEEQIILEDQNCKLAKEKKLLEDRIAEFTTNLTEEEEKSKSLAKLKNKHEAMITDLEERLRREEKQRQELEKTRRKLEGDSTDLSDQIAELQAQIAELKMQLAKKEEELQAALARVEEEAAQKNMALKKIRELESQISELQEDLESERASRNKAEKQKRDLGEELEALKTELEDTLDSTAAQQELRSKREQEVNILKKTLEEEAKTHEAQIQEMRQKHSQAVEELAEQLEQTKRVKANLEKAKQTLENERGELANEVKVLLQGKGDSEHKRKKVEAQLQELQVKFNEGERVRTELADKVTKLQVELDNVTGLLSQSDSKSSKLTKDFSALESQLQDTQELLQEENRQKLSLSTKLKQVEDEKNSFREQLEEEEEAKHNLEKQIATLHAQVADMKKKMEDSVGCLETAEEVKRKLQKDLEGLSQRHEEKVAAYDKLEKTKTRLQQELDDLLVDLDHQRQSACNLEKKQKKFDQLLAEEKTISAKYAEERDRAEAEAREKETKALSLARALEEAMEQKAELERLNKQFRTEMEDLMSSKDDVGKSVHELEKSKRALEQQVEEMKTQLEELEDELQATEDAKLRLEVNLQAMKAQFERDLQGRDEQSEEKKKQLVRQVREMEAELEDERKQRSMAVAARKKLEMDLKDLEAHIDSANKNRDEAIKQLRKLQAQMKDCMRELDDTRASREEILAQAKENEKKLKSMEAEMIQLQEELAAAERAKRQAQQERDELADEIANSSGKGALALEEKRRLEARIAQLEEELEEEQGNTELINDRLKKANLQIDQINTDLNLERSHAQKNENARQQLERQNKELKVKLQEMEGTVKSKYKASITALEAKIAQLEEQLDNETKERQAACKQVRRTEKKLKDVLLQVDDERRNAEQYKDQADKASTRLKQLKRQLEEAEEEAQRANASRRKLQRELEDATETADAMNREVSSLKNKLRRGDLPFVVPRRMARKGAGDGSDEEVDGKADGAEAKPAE
UniProt Q9BQG0, sequence (Q9BQG0 whole entry, looked up): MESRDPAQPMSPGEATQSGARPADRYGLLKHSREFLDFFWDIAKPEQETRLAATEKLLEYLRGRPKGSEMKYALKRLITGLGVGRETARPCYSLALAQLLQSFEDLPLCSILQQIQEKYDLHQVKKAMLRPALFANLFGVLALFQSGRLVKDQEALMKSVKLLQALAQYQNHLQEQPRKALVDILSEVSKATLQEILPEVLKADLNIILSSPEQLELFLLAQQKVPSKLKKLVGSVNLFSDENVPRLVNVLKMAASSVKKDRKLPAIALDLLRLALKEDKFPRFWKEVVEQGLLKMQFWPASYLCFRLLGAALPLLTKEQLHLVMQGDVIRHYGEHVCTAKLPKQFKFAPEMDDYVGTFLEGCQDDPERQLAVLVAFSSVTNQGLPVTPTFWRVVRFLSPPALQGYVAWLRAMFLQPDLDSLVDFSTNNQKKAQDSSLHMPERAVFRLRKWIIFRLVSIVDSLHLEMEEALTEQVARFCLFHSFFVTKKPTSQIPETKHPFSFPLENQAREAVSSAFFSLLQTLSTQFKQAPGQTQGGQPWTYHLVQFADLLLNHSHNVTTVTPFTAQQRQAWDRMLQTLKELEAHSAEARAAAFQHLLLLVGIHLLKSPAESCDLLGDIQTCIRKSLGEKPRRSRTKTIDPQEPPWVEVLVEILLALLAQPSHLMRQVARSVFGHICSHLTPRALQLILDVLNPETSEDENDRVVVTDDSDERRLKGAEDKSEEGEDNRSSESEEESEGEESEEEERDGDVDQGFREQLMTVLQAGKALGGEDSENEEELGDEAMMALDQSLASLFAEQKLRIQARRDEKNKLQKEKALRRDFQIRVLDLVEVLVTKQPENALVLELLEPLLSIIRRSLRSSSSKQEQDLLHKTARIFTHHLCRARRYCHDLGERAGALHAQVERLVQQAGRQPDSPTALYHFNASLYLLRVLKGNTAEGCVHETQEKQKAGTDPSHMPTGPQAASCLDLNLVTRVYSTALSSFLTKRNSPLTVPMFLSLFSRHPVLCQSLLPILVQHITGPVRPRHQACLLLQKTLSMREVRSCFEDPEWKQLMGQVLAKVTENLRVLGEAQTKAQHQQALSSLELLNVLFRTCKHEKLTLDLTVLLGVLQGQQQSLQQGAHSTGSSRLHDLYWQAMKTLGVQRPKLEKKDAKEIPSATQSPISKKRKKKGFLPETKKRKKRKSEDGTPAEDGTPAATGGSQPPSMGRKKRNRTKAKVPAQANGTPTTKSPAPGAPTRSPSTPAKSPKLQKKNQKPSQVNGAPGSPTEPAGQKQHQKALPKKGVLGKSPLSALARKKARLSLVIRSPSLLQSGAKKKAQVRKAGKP
UniProt Q9Y333, sequence (Q9Y333 whole entry, looked up): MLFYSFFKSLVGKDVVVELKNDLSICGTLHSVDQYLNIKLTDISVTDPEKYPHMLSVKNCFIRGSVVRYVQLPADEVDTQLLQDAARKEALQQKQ

| Target | probe-labelled cysteine peptide fold change (10 µM) | probe-labelled cysteine peptide fold change (50 µM) |
| --- | --- | --- |
| MYH9_P35579_789_ITDVIIGFQACCR (UniProt P35579) | -0.109 | -0.0345 |
| MAP4K1_Q92918_335_SSSLGIPDADCCR (UniProt Q92918) | -0.294 | -1.09 |
| MYBBP1A_Q9BQG0_890_RYCHDLGER (UniProt Q9BQG0) | 0.104 | 0.125 |
| MARS_P56192_309_QWNTLYLCGTDEYGTATETK (UniProt P56192) | -0.0161 | 0.0949 |
| MARS_P56192_389_CEHCAR (UniProt P56192) | -0.00939 | -0.304 |
| MTREX_P42285_430_KMVEEVFSNAIDCLSDEDK (UniProt P42285) | -0.306 | -0.485 |
| LY75_O60449-2_1697_NQCTDHGADMISIHNEEENAFILDTLK (UniProt O60449) | -0.0829 | 0.022 |
| LIMS1_P48059_281_AWCVNCFACSTCNTK (UniProt P48059) | 0.00276 | 0.175 |
| MAPK8_P45983_163_SDCTLK (UniProt P45983) | -0.283 | -1.24 |
| LSM2_Q9Y333_26_NDLSICGTLHSVDQYLNIK (UniProt Q9Y333) | 0.109 | 0.253 |
| MCM2_P49736_223_ISDMCK (UniProt P49736) | -0.124 | -0.178 |
| MDN1_Q9NU22_3308_MDRLDNLTCHLLK (UniProt Q9NU22) | -0.00667 | -0.264 |
| MTRR_Q9UBK8_64_AIAEEICEQAVVHGFSADLHCISESDKYDLK (UniProt Q9UBK8) | -0.113 | -0.379 |
| MIS18A_Q9NYP9_85_AQLEEEAAAAEERPLVFLCSGCR (UniProt Q9NYP9) | 0.00435 | -0.0262 |
| LRP1_Q07954_3021_GGDPHSCK (UniProt Q07954) | -0.193 | -0.308 |
